Experimental findings from PubChem BioAssay (NCI) are described below.

Where “and” joins values, the source holds several entries; their conditions need not be identical. Equal entries are not always repeated. This is part of a sample that, as a whole, favours compounds with a hit. Of some 83,000 tested, about 20% had one in any assay.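 Compound tested at a single concentration for 48 hours in 96-well plates; a percent growth value below 10 was scored as active.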 The source holds several records for some structures; these can differ, active in one and inactive in another. Calls of active or inactive are those of the source.

Assay in all cases: NCI-60 one-dose screen, 48 h (100 = growth as untreated, 0 = no growth, -100 = all killed)
Settings in all cases: 10 µM unless noted

Experiment [1] has as its system HCT-15 colon.
Experiment [2] concerns HT29 colon.
For experiment [3], the system named is SNB-75 CNS.
The subject of experiment [4] is SNB-19 CNS.
Experiment [5] has as its system U251 CNS.
Experiment [6] relates to PC-3 prostate.
Experiment [7] relates to SK-MEL-5 melanoma.
For experiment [8], the system named is SK-MEL-28 melanoma.
Experiment [9] relates to SK-MEL-2 melanoma.
The subject of experiment [10] is EKVX NSCLC.
Experiment [11] relates to SN12C renal.
For experiment [12], the system named is TK-10 renal.
For experiment [13], the system named is CAKI-1 renal.
For experiment [14], the system named is A498 renal.
Experiment [15] concerns CCRF-CEM leukemia.
In experiment [16] the test system is MOLT-4 leukemia.
Experiment [17] concerns LOX IMVI melanoma.
Experiment [18] deals with ACHN renal.
Experiment [19] has as its system UACC-62 melanoma.
Experiment [20] has as its system UO-31 renal.

Turning to `COC(=O)/C=C/c1cc(O)c2c(c1)C(C(=O)OC)C(c1ccc(O)c(O)c1)O2` (stereo not given), the growth is 16.7% (inactive) and 16.2% (inactive) in experiment [1]; 22.8% (inactive) and 16.3% (inactive) in [2]; 52.9% (inactive) and 37.5% (inactive) in experiment [3]; 35.7% (inactive) and 37.2% (inactive) in experiment [4]; 20.7% (inactive) and 14.9% (inactive) in experiment [5]; 20.3% (inactive) and 17% (inactive) in experiment [6]. Moreover, the growth is 3.62% (active) and -13.7% (active) in experiment [7]; 55.3% (inactive) and 53% (inactive) in experiment [8]; 50.6% (inactive) and 49.3% (inactive) in experiment [9]; 35.2% (inactive) and 38.2% (inactive) in [10]; 29.5% (inactive) and 24.6% (inactive) in experiment [11]; 55% (inactive) and 51.8% (inactive) in experiment [12]. For the same compound, the growth in experiment [13] was 17.5% (inactive) and 18.5% (inactive); in experiment [14], 18.2% (inactive) and 6.71% (active); in experiment [15], 13.5% (inactive) and 16% (inactive); in experiment [16], 17.8% (inactive) and 21.7% (inactive).

`O=C(Oc1cccc(OC(=O)c2ccccc2)c1)c1ccccc1`: the growth was 73% (inactive) and 102% (inactive) in experiment [1]; 79.9% (inactive) and 102% (inactive) in experiment [2]; 97.1% (inactive) and 79.6% (inactive) in experiment [3]; 111% (inactive) and 98.9% (inactive) in experiment [4]; 80.4% (inactive) and 101% (inactive) in experiment [5]; 9.09% (active) and 91.8% (inactive) in experiment [6]. The growth is 101% (inactive) and 94.8% (inactive) in experiment [7]; 78.3% (inactive) and 87.9% (inactive) in experiment [17]; 93.2% (inactive) in [9]; 102% (inactive) and 104% (inactive) in experiment [10]; 97.8% (inactive) and 99.4% (inactive) in experiment [11]; 133% (inactive) and 85.7% (inactive) in [12]. In addition, the growth in [18] was 103% (inactive) and 99.7% (inactive); in experiment [13] it was 102% (inactive) and 96.7% (inactive); in [14], 99.2% (inactive) and 91.2% (inactive); in [15] it was 80.4% (inactive) and 107% (inactive); in experiment [16], 85% (inactive) and 91.3% (inactive).

For the compound `CCN(CC)CCC(CNc1ccnc2cc(Cl)ccc12)c1ccc(OC)cc1` (stereo not given), the growth in experiment [1] is 42.6% (inactive) and 30.8% (inactive); in experiment [2], 26.4% (inactive) and 14% (inactive); in experiment [3], 68.6% (inactive) and 34.1% (inactive); in experiment [5] it was 58.5% (inactive) and 50.6% (inactive); in [6], 66.5% (inactive) and 62.2% (inactive); in experiment [7], 38.3% (inactive) and 30.4% (inactive). For the same compound, the growth in experiment [19] was 45.3% (inactive) and 51.9% (inactive); in [17], 40.2% (inactive) and 32.1% (inactive); in experiment [8], -78.4% (active) and -54.7% (active); in experiment [9] it was 101% (inactive) and 61.7% (inactive); in experiment [10] it was 69.6% (inactive) and 85.6% (inactive); in [11], 71.4% (inactive) and 60.8% (inactive). In addition, the growth in experiment [20] is -5.93% (active) and -3.07% (active); in [12], 58.5% (inactive) and 46.3% (inactive); in [18], 37.5% (inactive) and 33.3% (inactive); in experiment [13] it was 55.6% (inactive) and 21.6% (inactive); in [14] it was 38.2% (inactive) and 28.7% (inactive); in experiment [15], 63.4% (inactive) and 45.8% (inactive). For the same compound, in [16], the growth is 52.3% (inactive) and 52.5% (inactive).

Turning to `Cn1cc(-c2cc3c(Nc4ccc(CC(=O)Nc5cc(C(C)(C)C)on5)cc4)ncnc3[nH]2)cn1`, the growth in [1] is 17.5% (inactive) and 34.6% (inactive); in [2], -8.17% (active) and -11.7% (active); in experiment [3] it was -44.8% (active) and -42.3% (active); in experiment [5], 0.087% (active) and -9.38% (active); in [6] it was -21.4% (active) and 1.57% (active); in experiment [7], -50.7% (active) and 1.16% (active). Besides, the growth in [19] is -77.9% (active) and -80% (active); in experiment [17] it was 1.91% (active) and 2.35% (active); in [8], -20.2% (active) and -18.4% (active); in experiment [9], -60.5% (active) and -81% (active); in [10] it was 6.89% (active) and 10.1% (inactive); in experiment [11] it was -10.9% (active) and -7.98% (active). In addition, the growth was -11.4% (active) and 9.42% (active) in experiment [20]; 0.328% (active) and -17.2% (active) in experiment [12]; -6.75% (active) and 6.73% (active) in [18]; -10.5% (active) and 7.18% (active) in [13]; -60.1% (active) in [14]; 14.3% (inactive) and 5.35% (active) in experiment [15]. Moreover, the growth in experiment [16] was 9.74% (active) and 5.37% (active).

With `CN1CCN(Cc2occc(=O)c2O)CCN(C)CCN(Cc2occc(=O)c2O)CC1`, the growth was 107% (inactive) and 36% (inactive) in experiment [1]; 96.3% (inactive) and 11.1% (inactive) in experiment [2]; 100% (inactive) in experiment [3]; 98% (inactive) and 87.6% (inactive) in experiment [4]; 94.8% (inactive) and 23.1% (inactive) in [5]; 80.3% (inactive) and 35.6% (inactive) in experiment [6]. Further, the growth in [7] was 81.4% (inactive) and 47.8% (inactive); in [17], 99.1% (inactive) and 43% (inactive); in [8] it was 64.4% (inactive); in experiment [9], 105% (inactive) and 64.9% (inactive); in experiment [10], 104% (inactive) and 62.8% (inactive); in experiment [11] it was 87.9% (inactive) and 82.7% (inactive). The growth is 92.2% (inactive) and 66.6% (inactive) in [20]; 100% (inactive) and 65.2% (inactive) in experiment [12]; 106% (inactive) and 94% (inactive) in experiment [18]; 99.7% (inactive) and 42.1% (inactive) in experiment [13]; 95.8% (inactive) and 13% (inactive) in experiment [14]; 91.5% (inactive) and 49% (inactive) in experiment [15]. Besides, the growth in experiment [16] is 97.2% (inactive) and 47.9% (inactive).
